Molecules are shown by their SMILES. About 1,900 (0.47%) of roughly 400,000 compounds were called active. Another 14% or so got no clear call; they are omitted. No rule for the calls is given here. Many of the other results were omitted from the sample, so actives are more common in it than they were.

For the test, the target named is Ataxin-2 (Homo sapiens) (UniProt Q99700). In words: qHTS for Inhibitors of ATXN expression. It is filed as functional.
Chain of Ataxin-2 (Homo sapiens) (Q99700 whole entry): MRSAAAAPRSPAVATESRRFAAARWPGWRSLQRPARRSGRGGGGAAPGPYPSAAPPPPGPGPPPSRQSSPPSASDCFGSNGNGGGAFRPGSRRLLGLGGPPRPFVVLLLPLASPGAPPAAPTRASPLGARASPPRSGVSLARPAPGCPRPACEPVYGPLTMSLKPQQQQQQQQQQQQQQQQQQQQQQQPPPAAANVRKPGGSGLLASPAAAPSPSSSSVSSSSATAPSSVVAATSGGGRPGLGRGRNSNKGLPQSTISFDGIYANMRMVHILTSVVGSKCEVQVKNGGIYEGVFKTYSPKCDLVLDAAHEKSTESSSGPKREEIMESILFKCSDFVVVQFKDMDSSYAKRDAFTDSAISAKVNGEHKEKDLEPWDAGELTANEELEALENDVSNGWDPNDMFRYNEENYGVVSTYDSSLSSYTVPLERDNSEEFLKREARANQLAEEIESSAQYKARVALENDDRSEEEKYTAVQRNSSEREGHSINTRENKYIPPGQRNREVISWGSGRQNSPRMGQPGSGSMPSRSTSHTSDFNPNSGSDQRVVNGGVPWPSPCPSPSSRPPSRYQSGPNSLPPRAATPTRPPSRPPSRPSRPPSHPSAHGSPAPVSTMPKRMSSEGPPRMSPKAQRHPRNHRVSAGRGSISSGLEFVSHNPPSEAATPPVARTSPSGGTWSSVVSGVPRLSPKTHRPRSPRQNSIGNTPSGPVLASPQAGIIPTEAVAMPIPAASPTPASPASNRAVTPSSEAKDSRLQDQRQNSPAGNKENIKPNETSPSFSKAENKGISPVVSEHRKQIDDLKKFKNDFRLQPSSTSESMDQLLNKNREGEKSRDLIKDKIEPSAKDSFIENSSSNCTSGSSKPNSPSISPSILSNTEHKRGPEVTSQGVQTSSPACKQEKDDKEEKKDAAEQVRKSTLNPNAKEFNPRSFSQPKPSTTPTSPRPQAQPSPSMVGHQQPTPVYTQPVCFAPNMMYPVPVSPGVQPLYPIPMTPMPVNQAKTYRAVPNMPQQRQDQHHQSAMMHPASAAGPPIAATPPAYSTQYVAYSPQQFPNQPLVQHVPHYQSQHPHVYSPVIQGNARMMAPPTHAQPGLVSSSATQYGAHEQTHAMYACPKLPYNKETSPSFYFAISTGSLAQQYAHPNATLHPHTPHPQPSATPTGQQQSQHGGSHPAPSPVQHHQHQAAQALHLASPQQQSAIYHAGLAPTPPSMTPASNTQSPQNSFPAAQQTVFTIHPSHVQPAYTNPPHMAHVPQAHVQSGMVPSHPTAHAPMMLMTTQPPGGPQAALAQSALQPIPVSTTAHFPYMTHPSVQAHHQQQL
For `CCCCn1nnnc1C(c1cccc(OC)c1OC)N1CCC2(CC1)C(=O)NCN2c1ccccc1` (stereo not drawn), the Potency is 39.8 µM (active).

On to `Cc1ccc(N/N=C/C=C/c2ccco2)cc1`, for which the Potency entry was “inactive”.

With `O=[N+]([O-])c1ccc(Sc2nc3ccccc3o2)c([N+](=O)[O-])c1`, the Potency was 25.1 µM (active). Next, `CCN1C(=O)/C(=C/NNC(=O)c2ccncc2)C(=O)NC1=S`: “inactive”; `CCOc1ccc(NS(=O)(=O)c2ccc(Cl)c(NN=C3C(=O)NC(=S)NC3=O)c2)cc1Br`: 28.2 µM (active); `CCN(C(=O)COC(=O)c1cn(C)c2ccccc12)c1ccc(F)cc1`: “inactive”. The same measure for `CC[C@@H]1CN2CCc3cc(OC)c(OC)cc3[C@H]2C[C@@H]1C[C@H]1NCCc2cc(OC)c(OC)cc21`: 0.316 µM (active); for `COc1ccc(C(=O)C2CCCN(Cc3ccc(C)s3)C2)cc1OC` (stereo not drawn): “inactive”. For the compound `CCOP(=O)(OCC)c1nc(-c2ccc(F)cc2)oc1NCc1ccccc1`, the Potency result is “inactive”. With `COc1cccc(C(c2nnnn2-c2ccc3c(c2)OCCO3)N2CCC3(CC2)C(=O)NCN3c2ccccc2)c1OC` (stereo not drawn), the Potency was 39.8 µM (active). Next, `CCCCn1c(NS(=O)(=O)c2ccccc2)c(C(=O)OCC)c2nc3ccccc3nc21`: “inactive”; `CCC(=O)N1N=C2C3CCN(CC3)C2C1c1ccc(C)cc1` (stereo not drawn): “inactive”; `CCC1(C)OC(c2ccccc2)=C/C(=C/C=C2C(=O)NC(=O)NC2=O)O1` (stereo not drawn): “inactive”. Next, `O=c1c2ccccc2nc(/C=C/c2ccc(O)cc2)n1-c1ccc(O)cc1`: “inactive”; `COc1ccc(CC(N)c2csc(NC(=O)Nc3ccccc3Oc3ccccc3)n2)cc1` (stereo not drawn): 39.8 µM (active). The same measure for `CC(C)(C)n1nnnc1C(c1cc2ccccc2o1)N1CCC2(CC1)C(=O)NCN2c1ccccc1` (stereo not drawn): 39.8 µM (active); for `O=C(Nc1c(Cl)cccc1Cl)Oc1cccc2cccnc12`: “inactive”; for `COc1ccc(N2C(=O)NC(=O)/C(=C(/C)NCCc3c[nH]c4ccccc34)C2=O)cc1`: “inactive”.

In the case of `Cc1c(CC(=O)N2C[C@H]3C[C@@H](C2)c2cccc(=O)n2C3)c(=O)oc2cc(O)c(Cl)cc12`, the Potency result is “inactive”. Next, `C[C@@]12CC[C@H](O)C[C@@H]1CC[C@H]1[C@@H]2C[C@@H](O)[C@]2(C)[C@@H](C3=CC(=O)OC3)CC[C@]12O`: 3.16 µM (active); `Cc1cc(=O)oc2cc(OCC(=O)N3CCN(C(C)c4ccccc4)CC3)c(Cl)cc12` (stereo not drawn): “inactive”; `CN1CCN(c2ccc([N+](=O)[O-])c3no[n+]([O-])c23)CC1`: 7.08 µM (active). Next, `COc1cc2c3c(c1OC)Oc1ccc(cc1)C[C@H]1c4c(cc(OC)c(OC)c4Oc4ccc(cc4)C[C@@H]3N(C)CC2)CCN1C`: 15.8 µM (active); `CCCCn1nnnc1C(c1cccs1)N1CCC2(CC1)C(=O)NCN2c1ccccc1` (stereo not drawn): 31.6 µM (active); `CCCCCn1c(=O)c(C(=O)NCc2ccccc2Cl)c(O)c2ccccc21`: “inactive”. The same measure for `CCCCCCCCn1sccc1=O`: 25.1 µM (active); for `CCOC(=O)c1c(NS(=O)(=O)c2ccccc2)n(CCCOC)c2nc3ccccc3nc12`: “inactive”. On to `COc1ccc2[nH]c(C)c(CCNCc3cn(C)c4ccccc34)c2c1`, for which the Potency was 17.8 µM (active). The same measure for `C[C@@H]1O[C@H](O[C@@H]2CC[C@@]3(C=O)[C@H]4CC[C@@]5(C)[C@@H](C6=CC(=O)OC6)CC[C@@]5(O)[C@@H]4CC[C@]3(O)C2)C[C@H](O)[C@@H]1O`: 3.55 µM (active). For the compound `COP(=O)(OC)c1nc(-c2cccc3ccccc23)oc1N1CCCCC1`, the Potency result is “inactive”.

Turning to `Clc1cccc(N2Cc3cc(-c4ccccc4)ccc3-n3nncc3C2)c1`, the Potency is 39.8 µM (active). Next, `O=C(NC1CCCCC1)N1Cc2cc(-c3ccccc3)ccc2-n2nncc2C1`: 39.8 µM (active); `COCCCNC(=O)c1c(N)n(Cc2ccco2)c2nc3ccccc3nc12`: “inactive”; `CN(C)C(=O)Oc1ccc2nnc3ccnn3c2c1`: “inactive”. Next, `NNC(=O)CN1C(=O)CN=C(c2ccccc2)c2cc(Br)ccc21`: “inactive”; `C=CCNC(=O)c1c(N)n(Cc2ccco2)c2nc3ccccc3nc12`: “inactive”.

For `COc1ccc(S(=O)(=O)Nc2ccccc2OC)cc1NN=C1C(=O)NC(=S)NC1=O`, the Potency was 39.8 µM (active).

As to `CCOC(=O)[C@]12Cc3cc(OC)ccc3[C@H]1N(CCC(=O)OC)C(=O)c1cc(OC)ccc12`, the Potency was 28.2 µM (active). The same measure for `Cc1cc(N(CCCl)CCCl)ccc1C=Cc1ccncn1`: “inactive”.

For the compound `CC1=NCCc2c1[nH]c1cc(O)ccc21`, the Potency entry is “inactive”. The same measure for `Cc1c(CC(=O)N2C[C@H]3C[C@@H](C2)c2cccc(=O)n2C3)c(=O)oc2c(C)c(O)ccc12`: “inactive”. Next, `O=C(Cn1c(NCCCl)nc2ccccc21)c1ccc(Br)cc1`: “inactive”. For `CCCNC(=O)c1c(N)n(Cc2ccco2)c2nc3ccccc3nc12`, the Potency result was “inactive”.

As to `COC(=O)C1=C(c2cccc(OCc3ccccc3)c2)C[C@@H]2CC[C@H]1N2C(=O)NC1CCN(Cc2ccccc2)CC1`, the Potency is 22.4 µM (active). Next, `COCCCn1c(=O)/c(=C\c2ccccc2OC(F)F)s/c1=C(/C#N)C(=O)NCCOC`: “inactive”.

On to `COCCNC(=O)c1c(N)n(CCC(C)C)c2nc3ccccc3nc12`, for which the Potency result was “inactive”. Next, `COc1ccc(OCC(=O)N2CCN(C/C=C/c3ccccc3)CC2)cc1`: “inactive”; `CC[C@@]1(O)C(=O)OCc2c1cc1n(c2=O)Cc2cc3ccccc3nc2-1`: 0.01 µM (active). `CCn1cc(C(=O)NCCc2ccc(OC)c(OC)c2)c(=O)c2cc(S(=O)(=O)N(C)C3CCCCC3)ccc21`: the Potency is 25.1 µM (active). Next, `COc1ccc(NC(=O)c2cccn(Cc3ccc(Cl)cc3)c2=O)c(OC)c1`: “inactive”; `O=C1NC(=S)NC(=O)C1=NNc1ccc2c(c1)OCCO2`: 44.7 µM (active); `O=C1NC(=O)N(CCc2ccccc2)C(=O)/C1=C\NN1CCOCC1`: “inactive”. In the case of `CCCCCCCSc1cc(OC)c(CCN(C)C)cc1OC`, the Potency was 39.8 µM (active). As to `N=C(N)N/N=C/c1cn(-c2ccccc2)nc1-c1cccs1`, the Potency was 11.2 µM (active). Next, `CCn1c(=O)oc2cc(NC(=O)CCl)ccc21`: 37.7 µM (active). Next, `CCOc1ccc(C(=O)Nc2cccc(C(=O)OCc3cc(=O)n4nc(C5CC5)sc4n3)c2)cc1`: 3.55 µM (active); `Cc1cccc(C)c1-n1nnnc1C(c1cccs1)N1CCC(n2c(O)nc3ccccc32)CC1` (stereo not drawn): 20 µM (active); `O=C(c1cccn2c(=O)c3cc(Cl)ccc3nc12)N1CCC2(CC1)OCCO2`: “inactive”. Next, `Cc1cccc(-c2noc(-c3ccc4c(c3)OCO4)n2)c1`: “inactive”; `CCc1ccc2c(c1)Sc1ccccc1CC2N1CCN(C)CC1` (stereo not drawn): “inactive”. On to `COc1ccc(OC)c(CN2CCN(C(=O)Cc3ccccc3)CC2)c1`, for which the Potency result was “inactive”.

With `COc1cc(/C=C/c2nc3ccccc3c(=O)n2-c2ccccc2O)ccc1O`, the Potency entry was “inactive”. With `COCCOC(=O)c1c(N)n(Cc2ccco2)c2nc3ccccc3nc12`, the Potency entry is “inactive”. The same measure for `C#CCN1C(=O)S/C(=C\c2ccc(N3CCOCC3)cc2C)C1=O`: “inactive”; for `CC[C@@H]1CN2CCc3cc(OC)c(OC)cc3[C@H]2C[C@@H]1C[C@@H]1NCCc2cc(O)c(OC)cc21`: 0.0631 µM (active).

Consider `Cc1cc(C=C2C(=O)NC(=S)NC2=O)c(C)n1-c1ccc2c(c1)OCO2`, for which the Potency was 39.8 µM (active). The same measure for `COP(=O)(OC)c1nc(-c2cccc3ccccc23)oc1NCCc1ccccc1`: “inactive”. Next, `COc1ccc(C(c2nnnn2Cc2ccccc2)N2CCC(n3c(O)nc4ccccc43)CC2)cc1` (stereo not drawn): 15.8 µM (active); `O=c1ccc2cc(O[C@@H]3O[C@H](CO)[C@@H](O)[C@H](O)[C@H]3O)c(O)cc2o1`: “inactive”; `O=c1cc(C(F)(F)F)c2cc3c4c(c2o1)CCCN4CCC3`: “inactive”. Regarding `COc1ccc(-n2c(/C=C/c3ccc(O)c(O)c3)nc3ccccc3c2=O)cc1`, the Potency entry was “inactive”. In the case of `CCOCCSc1nc2c(c(-c3cccs3)c1C#N)CC/C2=C/c1cccs1`, the Potency entry was “inactive”.

In the case of `O=[N+]([O-])/C=C/c1c(Cl)cccc1Cl`, the Potency was 4.74 µM (active). Next, `COc1ccc2cc1Oc1ccc(cc1)C[C@H]1c3cc(c(OC)cc3CCN1C)Oc1c(O)c(OC)cc3c1[C@H](C2)N(C)CC3`: 20 µM (active); `O=C(NN1C(=O)C2C3C=CC(C4CC34)C2C1=O)c1cccc(Br)c1` (stereo not drawn): “inactive”; `COc1ccc2c(c1)NP(=S)(Oc1ccccc1)N2` (stereo not drawn): “inactive”. The same measure for `Nc1ccc2c(c1)Cc1cc([N+](=O)[O-])ccc1-2`: “inactive”. Next, `Cc1ccccc1CN1Cc2cnnn2-c2ccccc2C1C#N` (stereo not drawn): 17.8 µM (active).

Regarding `COc1ccc(Br)cc1CNCCc1ccc2c(c1)OCO2`, the Potency result is “inactive”. Next, `Cc1nc2cc(OC(=O)N(C)Cc3cccc(-c4ccncc4)c3)ccc2s1`: 39.8 µM (active); `Cc1c(C)n(O)c2ccc3nonc3c12`: “inactive”; `COc1ccccc1N1CCN(C(=O)c2cc3c(-c4ccccc4F)nn(C)c3s2)CC1`: 35.5 µM (active).

Regarding `CC1(C)OC(c2ccccc2)=C/C(=C/C=C2C(=O)NC(=S)NC2=O)O1`, the Potency entry is “inactive”. The same measure for `COc1cccc(C(c2nnnn2C2CCCC2)N2CCC3(CC2)C(=O)NCN3c2ccccc2)c1OC` (stereo not drawn): 39.8 µM (active); for `O=C(c1cccn2c(=O)c3cc(Br)ccc3nc12)N1CCC2(CC1)OCCO2`: “inactive”.

Regarding `CCCCn1c(NS(=O)(=O)c2ccc(C)cc2)c(C(=O)OCC)c2nc3ccccc3nc21`, the Potency entry is “inactive”. The same measure for `Cc1ccccc1NC(=NCCCN1CC1)Nc1ccccc1C`: 9.47 µM (active); for `Cc1cc([N+](=O)[O-])c2ccccc2[n+]1[O-]`: 31.6 µM (active); for `C[C@@H]1O[C@H](O[C@H]2C[C@@H](O)[C@@]3(CO)[C@H]4[C@@H](O)C[C@]5(C)[C@@H](C6=CC(=O)OC6)CC[C@]5(O)[C@H]4CC[C@]3(O)C2)[C@@H](O)[C@H](O)[C@@H]1O`: 0.0891 µM (active). On to `CC/C(=C(\c1ccc(O)cc1)c1ccc(OCCN(C)C)cc1)c1ccccc1`, for which the Potency is 39.8 µM (active).

As for `CC(C)CNC(=O)c1c(N)n(Cc2ccco2)c2nc3ccccc3nc12`, the Potency entry is “inactive”. For `COc1ccc(C(c2nnnn2-c2ccc(OC)cc2)N2CCC3(CC2)C(=O)NCN3c2ccccc2)cc1` (stereo not drawn), the Potency was 35.5 µM (active). Next, `CC(=O)OC1C2(CC3N4C(=O)C5(CO)SSC4(CC31O)C(=O)N5C)OC(C)C(C)(C)C2=O` (stereo not drawn): 2.38 µM (active).

(Values after ChEMBL document CHEMBL1201862, “PubChem BioAssay data set” (2004).)
